# Assay outcomes as filed in PubChem.
# The list is not random: actives were taken first. Their share in the collection is about 3.1%.
# DRD3 antagonist – qHTS of D3 Dopamine Receptor Antagonist: qHTS; D3R cells, DiscoveRx beta-arrestin luminescence, antagonist mode; hits give low values; 360,000 compounds, 2.5% hits; D(3) dopamine receptor (Homo sapiens), P35462; max response, negative = inhibition, %; in the data active means max response below about -50%; inconclusive means no clear call, values can overlap the other calls
# Target sequence (P35462 whole entry, looked up): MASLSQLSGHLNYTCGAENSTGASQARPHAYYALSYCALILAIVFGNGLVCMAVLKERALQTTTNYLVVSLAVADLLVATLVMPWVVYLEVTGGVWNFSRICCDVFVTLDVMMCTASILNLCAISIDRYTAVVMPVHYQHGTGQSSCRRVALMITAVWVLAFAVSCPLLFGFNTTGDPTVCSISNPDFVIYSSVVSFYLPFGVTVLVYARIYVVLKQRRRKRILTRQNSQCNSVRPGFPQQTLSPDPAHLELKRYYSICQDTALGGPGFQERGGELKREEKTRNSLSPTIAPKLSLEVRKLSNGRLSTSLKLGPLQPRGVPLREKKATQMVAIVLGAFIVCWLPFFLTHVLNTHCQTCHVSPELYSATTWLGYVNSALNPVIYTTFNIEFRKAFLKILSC
#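 Cells expressing the human receptor were seeded at 1500 cells/well, incubated overnight at 37 degrees C in 5% CO2, then exposed to library compounds with dopamine controls for 90 minutes at 37 degrees C before luminescent detection.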
# RGS4 inh – Inhibitors of Regulator of G Protein Signaling (RGS) 4: qHTS | 390,000 compounds, 0.039% hits | Transcreener GDP fluorescence polarization, RGS4-accelerated GTP hydrolysis | AID 504845, 2011 | Potency, µM (titrated, usually from 114 µM), actives largely listed as inhibitors; active means well fitted inhibition curve with a large enough effect; inconclusive means small, poorly fitted or top-dose-only effect; inactive means no such curve, though single readings can be large or run the other way; further: nearly all actives have a fitted effect of over 75% in size
# Target sequence (P49798 whole entry, looked up): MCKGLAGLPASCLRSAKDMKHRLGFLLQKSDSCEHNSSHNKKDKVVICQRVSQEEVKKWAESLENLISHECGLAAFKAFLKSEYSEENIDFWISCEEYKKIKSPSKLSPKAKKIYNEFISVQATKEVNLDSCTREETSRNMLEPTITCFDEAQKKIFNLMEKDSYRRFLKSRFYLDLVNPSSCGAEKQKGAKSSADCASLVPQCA
#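 MLSMR compounds (23 nl, pin-transferred) preincubated 10 min at room temperature with a 500nM (2x) first reagent, then RGS4 at 900nM (2x) plus Transcreener GDP mix added; fluorescence polarization (620/688 nm) read before and after 90 min at 30 °C.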
# DRD3 agonist – qHTS of D3 Dopamine Receptor Agonist: qHTS; D(3) dopamine receptor (Homo sapiens), P35462; D3R DiscoveRx beta-arrestin cells, luminescence, 90 min; max activation, %; 410,000 compounds, 0.58% hits; in the data active means max activation above about 30%
#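 Cells at 1500/well, incubated overnight, then treated with pinned compounds (dopamine as control) for 90 min at 37 degrees C. DiscoveRx reagent added for 30 - 60 minutes at room temperature; luminescence read.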
# uPA surface inh – qHTS for Inhibitors of Cell Surface uPA Generation | cell surface uPA generation assay, qHTS | Potency, µM (highest dose often 38.3 µM), most hits filed as inhibitors | 330,000 compounds, 0.31% hits; active means well fitted inhibition curve with a large enough effect; inconclusive means small, poorly fitted or top-dose-only effect; inactive means no such curve, though single readings can be large or run the other way; tested in mouse RAW 264.7 cells; further: nearly all actives have a fitted effect of over 55% in size
# Numbers stand for hits; – = inactive; ? = inconclusive; · = not tested or not shown.
SMILES,DRD3 antagonist,RGS4 inh,DRD3 agonist,uPA surface inh
CC1=NN(C(=S)Nc2ccccc2)C(c2ccccc2)C1 (configuration not stated),?,–,–,–
COc1ccc([N+](=O)[O-])cc1NC(=S)NC(NC(C)=O)C(Cl)(Cl)Cl (configuration not stated),–,–,–,–
COc1ccc(Cc2nnc(NCCO)[nH]c2=O)cc1,–,–,33,–
O=C(NCCCN1CCN(c2ccccc2F)CC1)C1CCC(=O)N1C1CCCC1 (configuration not stated),-87,–,–,–
CC(CNC1CCCCC1)OC(=O)c1ccccc1 (configuration not stated),-100,–,–,–
Cc1ccc(CN(C(=O)c2ccc(C(C)(C)C)cc2)c2ccccn2)o1,·,–,–,·
C=C1C(=O)[C@]23C[C@H]1CC[C@H]2[C@]1(C)[C@@H](OC(C)=O)CC[C@@](C)(C(=O)OC)[C@H]1C[C@@H]3OC(C)=O,-107,·,–,·
O=C1C=C(c2ccccc2Oc2ccccc2)C[C@@H](c2ccc(F)cc2)C1,–,·,–,·
O=C1NC[C@H](CCCCN2CCN(Cc3ccccc3)C(=O)C2=O)N(CCC2CCCCC2)C1=O,–,·,33,·
CN1C(C(=O)c2ccccc2)=C(NC(=O)c2ccc(F)cc2)c2ccccc2S1(=O)=O,·,–,–,·
COc1ccc(NC(=O)c2cc(-c3ccccc3)nc3c2cnn3C(C)C)cc1,–,?,–,8.9µM
Cc1cccc(CCN(C(=O)c2snc(C(N)=O)c2N)C(C(=O)NCC2CCCO2)c2ccc(F)cc2)c1 (configuration not stated),–,–,–,–
CC(C)C[C@@H](CSc1ccc(Br)cc1)N1CCN(CCc2ccccc2)CCC1=O,?,–,–,?
CCC(C)Nc1ccc(NC(C)CC)cc1 (configuration not stated),-51,–,–,?
O=C(CCN1CCCCCC1)Nc1cccc(Cl)c1,-142.8,–,–,–
Oc1c(Br)cc(Br)cc1C=NCc1ccc(F)cc1,-66.5,–,–,–
NC(=O)CC(NC(=O)Cc1ccc(Br)cc1)c1ccc(N2CCC(Cc3ccccc3)CC2)c([N+](=O)[O-])c1 (configuration not stated),-97,–,–,–
CC(C)C[C@H]1CN(CCCC[C@H]2CNC(=O)C(=O)N2CCc2ccccc2)C(=O)C(=O)N1Cc1ccccc1,–,·,–,·
O=C(C[n+]1ccc2ccccc2c1)Nc1cc(C(F)(F)F)ccc1Cl,-68,–,–,–
Clc1ccccc1Nc1nc(NCC2CC2)nc2ccsc12,–,·,–,·
O=C1NC(c2ccccc2)C(C(=O)c2cccs2)=C1O (configuration not stated),-58.4,–,–,–
O=C(Nc1ccccc1)c1cnc(-c2ccccc2)nc1-c1ccccc1,–,–,43,·
CN(C)C(=O)c1cn(-c2ccccc2)nc1-c1cc2ccccc2o1,–,–,–,–
O=C(NC1CC1)c1sc2ccccc2c1Cl,–,–,–,–
CNc1cncc(-c2ccc(O)cc2)n1,–,·,–,·
SMILES,DRD3 antagonist,RGS4 inh,DRD3 agonist,uPA surface inh
COc1ccc(C(CC(=O)NCc2ccccc2Cl)N2Cc3ccccc3C2=O)cc1OC (configuration not stated),·,–,–,·
O=C(NNC(=S)NC1CCCCC1)c1sc2ccccc2c1Cl,-64,–,–,–
COc1ccc2oc(C(=O)OCC(=O)Nc3ccc(C)c(S(=O)(=O)N4CCOCC4)c3)c(C)c2c1,–,·,–,·
COc1ccc(/C=N/n2c(C)nc3ccccc3c2=O)cc1,–,–,–,–
O=c1cc(-c2ccc(O)cc2)oc2ccc3ccccc3c12,–,–,–,0.89µM
O=C1NC(Cc2ccc(O)cc2)c2nc3ccc(Br)cc3c(=O)n2-c2ncccc21 (configuration not stated),?,·,–,·
COc1cccc(OCCN2CCN(c3ncnc4c3cnn4-c3ccccc3)CC2)c1,–,–,48,·
COc1ccc(S(=O)(=O)N2CCN(c3ccccc3F)CC2)cc1-c1noc(C)n1,·,?,–,·
COCc1ccc(C(=O)N2CCCC(N(C)Cc3ccccc3)C2)s1 (configuration not stated),–,–,–,–
Cc1cc(-c2ccc(N=Nc3c(S(=O)(=O)O)cc4cc(S(=O)(=O)O)cc(N)c4c3O)c(C)c2)ccc1N=Nc1c(S(=O)(=O)O)cc2cc(S(=O)(=O)O)cc(N)c2c1O,·,·,–,·
COc1cccc(C(=O)NCCN2CCC(n3c(=O)[nH]c4ccccc43)CC2)c1,-78,·,–,·
Cc1ccc2nc(-c3ccc(NC(=O)COc4ccc(Cl)c(C)c4)cc3)sc2c1,·,–,61,·
COc1ccc(Cl)cc1NC(=O)N1CCN(Cc2cc(=O)n3nc(-c4ccccc4)sc3n2)CC1,·,–,–,·
CN1CCC(CN2c3ccccc3Sc3ccccc32)C1 (configuration not stated),·,·,–,·
Cc1nnc(Sc2cc(NCCO)c([N+](=O)[O-])c3nonc23)s1,-60,?,–,–
Cc1nnc(SCC(=O)NC(=O)Nc2ccc3c(c2)OCCO3)s1,-70,–,–,·
Cc1nn(-c2ccccc2)c(Cl)c1C(=O)N1CCN(c2ncnc3c2cnn3-c2ccccc2)CC1,–,–,41,–
COc1ccc(-c2nsc3c(N4CCCCC4)ncnc23)cc1,–,–,–,–
COc1ccc(OCCSc2nc(C)nc3ccccc23)cc1,–,–,55,–
CCC(C)Sc1cc(-c2nc3ccc(C)cn3c2NCc2ccccc2)ccc1OC (configuration not stated),–,–,–,4.5µM
NC(=O)c1ccccc1N/C=C/C(=O)c1ccc(Cl)cc1,–,–,–,–
Cc1cc(C(=O)COC(=O)c2ccc(O)cc2O)c(C)n1-c1ccccc1,–,–,–,–
CC(C)(C)OC(=O)NCCCC[C@@H](C(=O)NCCCCCCCCCCC(=O)N1CCN(C(=O)OC(C)(C)C)CC1)n1cc(CCO)nn1,–,–,38,–
O=C(/C(=C/c1ccc(Cl)cc1)c1nc2ccccc2[nH]1)c1ccccc1,-74.8,–,–,–
Cc1cc(C)c(Cn2c(=O)n(CCCC(=O)NCc3ccc4c(c3)OCO4)c(=O)c3sccc32)c(C)c1,·,–,–,·
